PubChem BioAssay (NCI)
This is part of a sample that, as a whole, favours compounds with a hit. Of some 79,000 tested, about 15% had one in any assay. The source made the active and inactive calls. No stated cut-off is given here; in the data, active means growth inhibition above about 70%; inactive means the rest.

Assays:
[1] = NCI Yeast Anticancer Drug Screen. Data for the mec2-1 strain (AID 157); conditions: S. cerevisiae mec2-1 strain, hits give high values
Procedure, shortened: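 Each compound was tested on mec2-1 yeast, a strain altered in DNA damage repair or cell cycle control. Growth inhibition is reported relative to vehicle.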

[2] = NCI Yeast Anticancer Drug Screen. Data for the rad14 strain (AID 159);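 further: 0% = growth of vehicle-treated control cultures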; conditions: S. cerevisiae rad14 strain growth inhibition, hits give high values
Procedure, shortened: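 Test compounds were applied to a repair-deficient yeast strain. Its growth was then compared with that of cultures given vehicle alone, and inhibition was expressed relative to those controls.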

[3] = NCI Yeast Anticancer Drug Screen. Data for the sgs1 mgt1 strain (AID 161);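 further: 0% = growth of cultures given vehicle only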; conditions: S. cerevisiae sgs1 mgt1 strain, hits give high values
Procedure, shortened: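 Mutant yeast exposed to compound; growth scored against vehicle-only wells.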

[4] = NCI Yeast Anticancer Drug Screen. Data for the CLN2oe strain (AID 163);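 further: 0% = growth of vehicle-only control cultures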; conditions: S. cerevisiae CLN2oe strain, hits give high values
Procedure, shortened: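 First, the altered yeast strain was treated with each compound; second, its growth was measured; finally, inhibition was derived by comparison with vehicle controls.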

[5] = NCI Yeast Anticancer Drug Screen. Data for the cln2 rad14 strain (AID 165);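 further: 0% = growth equal to vehicle treated cultures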; conditions: S. cerevisiae cln2 rad14 strain, hits give high values
Procedure, shortened: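 Test compounds were added to cln2 rad14 yeast cultures; inhibition of growth was then determined by comparison with vehicle treatment.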

[6] = NCI Yeast Anticancer Drug Screen. Data for the bub3 strain (AID 167); conditions: S. cerevisiae bub3 mutant strain, hits give high values
Procedure, shortened: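 Yeast carrying a defined mutation is treated with each compound, and growth is compared with that of vehicle-exposed cells to give inhibition.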

[7] = NCI Yeast Anticancer Drug Screen. Data for the wt2 strain (AID 169);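 further: 0% = growth of vehicle-treated yeast cultures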; conditions: S. cerevisiae wt2 strain growth inhibition, hits give high values
Procedure, shortened: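 The panel's yeast strains carry defined changes in DNA repair or cell cycle genes. Each strain is grown with compound, and growth loss is scored relative to vehicle.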

[8] = NCI Yeast Anticancer Drug Screen. Data for the mlh1 strain (AID 171);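 further: 0% = growth of vehicle-treated control cultures of the same strain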; conditions: S. cerevisiae mlh1 strain growth inhibition, hits give high values
Procedure, shortened: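 Inhibition values reflect reduced yeast growth in the presence of compound, referenced to vehicle controls, using a strain chosen for its alteration in DNA repair or cell cycle control.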

[9] = NCI Yeast Anticancer Drug Screen. Data for the sgs1 strain (AID 173);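 further: 0% = growth of vehicle-only control cultures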; conditions: S. cerevisiae sgs1 mutant, hits give high values
Procedure, shortened: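 Vehicle-treated cultures served as reference for growth inhibition of a yeast strain altered in DNA damage repair or cell cycle control after compound exposure.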

[10] = NCI Yeast Anticancer Drug Screen. Data for the mlh1 rad18 strain (AID 175); conditions: S. cerevisiae mlh1 rad18 strain growth inhibition, hits give high values
Procedure, shortened: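 Inhibition values reflect reduced growth of mutant yeast versus vehicle-treated controls following compound exposure; the mutations affect DNA damage repair.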

[11] = NCI Yeast Anticancer Drug Screen. Data for the rad18 strain (AID 177); conditions: S. cerevisiae rad18 mutant growth inhibition, hits give high values
Procedure, shortened: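 Steps: expose repair-mutant yeast to compound; measure growth; express as inhibition relative to vehicle control.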

[12] = NCI Yeast Anticancer Drug Screen. Data for the rad52 strain (AID 147);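 further: 0% = growth of vehicle-treated control cultures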; conditions: S. cerevisiae rad52 mutant growth inhibition, hits give high values
Procedure, shortened: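 Inhibition of yeast growth, referenced to vehicle controls, was the measured output for a strain with defective DNA damage repair.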

[13] = NCI Yeast Anticancer Drug Screen. Data for the wt1 strain (AID 149);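 further: 0% = growth of vehicle-treated wt1 cultures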; conditions: S. cerevisiae wt1 strain (SPY 50644) growth inhibition, hits give high values
Procedure, shortened: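 wt1 yeast, compound-treated; % growth inhibition vs vehicle control.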

[14] = NCI Yeast Anticancer Drug Screen. Data for the rad50EPP+ strain (AID 151);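 further: 0% = growth of vehicle-treated control cultures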; conditions: S. cerevisiae rad50 mutant strain, hits give high values
Procedure, shortened: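 Genetically defined yeast (rad50EPP+, DNA damage repair alteration) is grown with compound, and inhibition of growth is expressed relative to vehicle-treated controls.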

[15] = NCI Yeast Anticancer Drug Screen. Data for the mgt1 strain (AID 153); conditions: S. cerevisiae mgt1 mutant growth inhibition, hits give high values
Procedure, shortened: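 In the mgt1 strain, test compounds were added and growth inhibition was determined relative to vehicle-treated controls.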

[16] = NCI Yeast Anticancer Drug Screen. Data for the rad50 strain (AID 155);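 further: 0% = growth of vehicle-only cultures of the same strain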; conditions: S. cerevisiae rad50 strain growth inhibition, hits give high values
Procedure, shortened: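 Genetically altered yeast (DNA repair pathway); compound treatment; growth inhibition vs vehicle ctrl.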

[17] = at 5.0 µM (retest, dose inferred, filed as 0.5)
[18] = at 50.0 µM (retest, dose inferred, filed as 5.0)

Measured: growth inhibition

OC(Cc1cccc2ccccc12)CN1CCC(c2ccccc2)CC1 (stereo unspecified)
inactive: [1]; [17] 13% | [1]; at 11.0 µM 50% | [1]; [18] 57% | [1]; at 50.0 µM 45.7% | [3]; [17] 51% | [3]; [18] 41% | [4]; at 1.2 µM 63% | [5]; [17] 58% | [6]; at 1.2 µM 39% | [6]; at 3.7 µM 41% | [6]; [17] 64% | [6]; at 11.0 µM 54% | [6]; at 50.0 µM 69.2% | [7]; at 1.2 µM 50% | [7]; at 3.7 µM 52% | [8]; at 1.2 µM 31% | [8]; at 3.7 µM 38% | [8]; at 11.0 µM 48% | [9]; at 1.2 µM 60% | [9]; at 3.7 µM 59% | [9]; at 11.0 µM 67% | [10]; at 50.0 µM 69.8% | [11]; at 1.2 µM 30% | [11]; at 3.7 µM 38% | [11]; at 11.0 µM 54% | [11]; at 33.0 µM 65%
active: [1]; at 33.0 µM 86% | [1]; at 100.0 µM 97% | [2]; at 1.2 µM 71% | [2]; at 3.7 µM 75% | [2]; at 11.0 µM 89% | [2]; at 33.0 µM 97% | [2]; at 100.0 µM 98% | [3]; at 50.0 µM 71.2% | [4]; at 3.7 µM 74% | [4]; at 11.0 µM 86% | [4]; at 33.0 µM 94% | [4]; at 100.0 µM 97% | [5]; [18] 76% | [5]; at 50.0 µM 74.2% | [6]; at 33.0 µM 79% | [6]; [18] 87% | [6]; at 100.0 µM 97% | [7]; at 11.0 µM 72% | [7]; at 33.0 µM 84% | [7]; at 100.0 µM 97% | [8]; at 33.0 µM 84% | [8]; at 100.0 µM 98% | [9]; at 33.0 µM 83% | [9]; at 100.0 µM 97% | [10]; [17] 74% | [10]; [18] 89% | [11]; at 100.0 µM 87%

COc1ccc2nc3cccc([N+](=O)[O-])c3c(NCCCCCC(=O)O)c2c1
active: [12]; at 1.2 µM 87% | [12]; at 3.7 µM 96% | [12]; at 11.0 µM 97% | [12]; at 33.0 µM 98% | [12]; at 100.0 µM 98% | [13]; at 11.0 µM 93% | [13]; at 33.0 µM 98% | [13]; at 100.0 µM 98% | [14]; at 3.7 µM 81% | [14]; at 11.0 µM 95% | [14]; at 33.0 µM 97% | [14]; at 100.0 µM 98% | [15]; at 11.0 µM 91% | [15]; at 33.0 µM 97% | [15]; at 100.0 µM 99% | [16]; at 1.2 µM 84% | [16]; at 3.7 µM 94% | [16]; [17] 97% | [16]; at 11.0 µM 96% | [16]; at 33.0 µM 97% | [16]; [18] 98% | [16]; at 50.0 µM 87% | [16]; at 100.0 µM 97% | [1]; at 3.7 µM 96% | [1]; [17] 96% | [1]; at 11.0 µM 97% | [1]; at 33.0 µM 98% | [1]; [18] 99% | [1]; at 50.0 µM 91% | [1]; at 100.0 µM 99% | [2]; at 1.2 µM 96% | [2]; at 3.7 µM 99% | [2]; at 11.0 µM 99% | [2]; at 33.0 µM 99% | [2]; at 100.0 µM 99% | [3]; [17] 95% | [3]; [18] 99% | [3]; at 50.0 µM 82.7% | [4]; at 11.0 µM 91% | [4]; at 33.0 µM 97% | [4]; at 100.0 µM 98% | [5]; [17] 99% | [5]; [18] 99% | [5]; at 50.0 µM 88.8% | [6]; at 11.0 µM 96% | [6]; at 33.0 µM 97% | [6]; [18] 99% | [6]; at 50.0 µM 87.2% | [6]; at 100.0 µM 99% | [7]; at 11.0 µM 94% | [7]; at 33.0 µM 97% | [7]; at 100.0 µM 99% | [8]; at 11.0 µM 94% | [8]; at 33.0 µM 97% | [8]; at 100.0 µM 98% | [9]; at 1.2 µM 90% | [9]; at 3.7 µM 93% | [9]; at 11.0 µM 98% | [9]; at 33.0 µM 98% | [9]; at 100.0 µM 98% | [10]; [17] 97% | [10]; [18] 98% | [10]; at 50.0 µM 82.6% | [11]; at 1.2 µM 96% | [11]; at 3.7 µM 96% | [11]; at 11.0 µM 96% | [11]; at 33.0 µM 97% | [11]; at 100.0 µM 98%
inactive: [13]; at 1.2 µM 2% | [13]; at 3.7 µM 29% | [14]; at 1.2 µM 38% | [15]; at 1.2 µM 0% | [15]; at 3.7 µM 26% | [1]; at 1.2 µM 63% | [4]; at 1.2 µM 2% | [4]; at 3.7 µM 50% | [6]; at 1.2 µM -11% | [6]; at 3.7 µM 34% | [6]; [17] 2% | [7]; at 1.2 µM 6% | [7]; at 3.7 µM 42% | [8]; at 1.2 µM 23% | [8]; at 3.7 µM 63%
